Data reported in PubChem BioAssay AID504942 (Broad Institute, 2011).
Results with a measured potency or affinity are listed apart. Calls of active or inactive are those of the source. How the calls were made is not given here.

Test: HeLa cell cytotoxicity, dose response, cytotoxicity control, 48 h, plate reader, cherry-picks (AID 504942)
Conditions: series mostly up to 38 µM

Structure (SMILES)	outcome
N#CC(c1ccc(Cl)cc1)c1ccc(Cl)nn1 (centres undefined)	inactive
O=C1C=C(c2cc(F)ccc2F)C[C@@H](c2ccc(F)cc2)C1	inactive
Cc1cccc(C(C#N)c2ccc(Cl)nn2)c1 (centres undefined)	inactive
OC(c1cccc(Cl)c1)c1nccc2ccccc12 (centres undefined)	inactive
O=C1C=C(c2cccc(Cl)c2)C[C@@H](c2ccc(F)cc2)C1	inactive
O=[N+]([O-])c1ccc(N2CCCCC2)cc1	inactive
CCOC(=O)c1ccc(-c2ccc(CO)o2)cc1	inactive
CCOC(=O)N1CCN(c2ccc(Cl)cc2)CC1	inactive
O=C1C2C3C=CC(C4CC34)C2C(=O)N1Cc1ccco1 (centres undefined)	inactive
N#Cc1cc(-c2ccccc2)cnc1Cl	inactive
Nc1ccc(OCc2ccccc2)cc1[N+](=O)[O-]	inactive
CCCCCC1CC(COc2ccccc2)OC1=O (centres undefined)	inactive
N#CC(c1ccc(Cl)nn1)c1ccccc1Cl (centres undefined)	inactive
O=[N+]([O-])c1ccc(-c2cccnc2)cc1	inactive
COc1ccc(N2CCN(C(=O)c3ccc(Br)o3)CC2)cc1	inactive
O=C(NC1CCS(=O)(=O)C1)c1cccc(Br)c1 (centres undefined)	inactive
Cc1cc(NC(=O)c2c(F)c(F)c(F)c(F)c2F)no1	inactive
Cc1ccc(S(=O)(=O)NCCC(C)C)cc1[N+](=O)[O-]	inactive
O=C(NC1CCCCCCC1)c1cccc(Cl)c1	inactive
Cc1cccc(NC(=O)Nc2cc(C)on2)c1	inactive
O=S1(=O)CCOC[C@H](c2ccccc2)N1Cc1cccc(Cl)c1	inactive
Cc1ccc(C(C#N)c2ccc(Cl)nn2)cc1 (centres undefined)	inactive
Cc1cc(C)nc(N(C#N)Cc2cccc([N+](=O)[O-])c2)n1	inactive
N#CN(Cc1ccccc1)Cc1ccccc1	inactive
C#CCSc1ncc(-c2ccccc2)cn1	inactive
N#Cc1cc([N+](=O)[O-])ccc1N1CCCC1	inactive
O=CN(c1ccccc1)c1ccc2ccccc2c1	inactive
N#CC(c1ccc(Cl)cc1)c1cccc(Cl)n1 (centres undefined)	inactive
Cc1cc(NC(=O)c2cc([N+](=O)[O-])cc([N+](=O)[O-])c2C)no1	inactive
